The structures appear in SMILES notation. Several values for one entry are separate records, joined by “and”; a condition that tells them apart may be missing. Equal values may be shown once. Results filed as inconclusive are left out. Activity calls are given as the source filed them. Unless noted, calls follow the shape of the full dose curve.

A short description of assay [1]: qHTS for Inhibitors of the Functional Ribonucleoprotein Complex (vRNP) of Lassa (LASV) Arenavirus: Viability assay - alamar blue signal for LASV Primary Screen (AID 1347083; calls by dose curve; tested in HEK293 reporter line; also: nearly all actives have a fitted effect of over 80% in size; also: potency is read from the fitted curve at half-maximal effect).
A short description of assay [2]: qHTS for Inhibitors of the Functional Ribonucleoprotein Complex (vRNP) of Lymphocytic Choriomeningitis Arenaviruses (LCMV): Viability assay - alamar blue signal for LCMV Primary Screen (AID 1347085; calls by dose curve; tested in HEK293 reporter line; also: nearly all actives have a fitted effect of over 80% in size; also: potency is read from the fitted curve at half-maximal effect).
The target of assay [3] is Nucleoprotein (Lymphocytic choriomeningitis virus (strain Armstrong)) (UniProt P09992). Nature of the assay: qHTS for Inhibitors of the Functional Ribonucleoprotein Complex (vRNP) of Lymphocytic Choriomeningitis Arenaviruses (LCMV): LCMV Primary Screen - GLuc reporter signal (AID 1347086). Also: nearly all actives have a fitted effect of over 70% in size. Also: potency is read from the fitted curve at half-maximal effect. As to activity change, negative = inhibition: % is scaled to controls: 0 for no effect and ±100 for the full control effect.
Sequence of Nucleoprotein (Lymphocytic choriomeningitis virus (strain Armstrong)) (P09992 whole entry, looked up): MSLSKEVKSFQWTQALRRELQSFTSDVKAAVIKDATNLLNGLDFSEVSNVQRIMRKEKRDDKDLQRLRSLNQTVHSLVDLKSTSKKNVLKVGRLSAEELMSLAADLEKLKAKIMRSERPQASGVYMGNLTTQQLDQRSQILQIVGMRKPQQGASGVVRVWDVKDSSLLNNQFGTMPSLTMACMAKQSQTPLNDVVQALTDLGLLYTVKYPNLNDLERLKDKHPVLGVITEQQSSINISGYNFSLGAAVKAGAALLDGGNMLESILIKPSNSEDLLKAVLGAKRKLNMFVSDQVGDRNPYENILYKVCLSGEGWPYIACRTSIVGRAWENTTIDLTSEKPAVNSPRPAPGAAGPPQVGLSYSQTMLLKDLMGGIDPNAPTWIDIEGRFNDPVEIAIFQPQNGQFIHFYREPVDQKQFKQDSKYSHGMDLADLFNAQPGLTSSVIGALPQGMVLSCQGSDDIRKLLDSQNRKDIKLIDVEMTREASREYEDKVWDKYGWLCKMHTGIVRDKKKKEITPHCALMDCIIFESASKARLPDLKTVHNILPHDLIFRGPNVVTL
Assay [4] in a line: Primary qHTS to identify inhibitors of SARS-CoV-2 cell entry (AID 1645846). Also: nearly all actives have a fitted effect of over 45% in size. Also: potency is read from the fitted curve at half-maximal effect. The settings on record: activity change, negative = inhibition: at 57.1 µM (top of the series) unless noted. The procedure, abridged: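 Inhibition of spike-mediated entry was scored in human ACE2-transfected Expi293F cells. Particles were MLV-pseudotyped with Wuhan-Hu-1 S carrying a 19-aa C-terminal deletion; signal was luciferase after two days, scaled between spike PP and fusion-protein-free PP.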

Assay [5] can be described thus: Confirmatory qHTS to identify inhibitors of SARS-CoV-2 cell entry (AID 1645844). Also: nearly all actives have a fitted effect of over 45% in size. Also: potency is read from the fitted curve at half-maximal effect. Put shortly:
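HEK293-ACE2 cells (Expi293F stably expressing human ACE2) were pretreated with compounds for 1 hr at 37C, then infected with MLV-based particles carrying Wuhan-Hu-1 spike (C-terminal 19-aa truncation). Luciferase luminescence read after 48 hr; normalized to spike PP (100%) and bald PP (0%).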

The nature of assay [6]: Cytotoxicity counterscreen for inhibitors of SARS-CoV-2 cell entry (AID 1645845). Also: nearly all actives have a fitted effect of over 50% in size. Also: potency is read from the fitted curve at half-maximal effect. Put shortly:
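Expi293F/hACE2 cells seeded overnight; cpd pin-transferred in DMSO, 1 h preincubation, + media, 48 h 37 C 5% CO2; ATPLite 1step luminescence; normalized to cells and no cells.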

Assay [7] is described as follows: Validation screen for inhibitors of Lassa infection (AID 463096). Also: potency is read from the fitted curve at half-maximal effect. As to activity change, negative = inhibition: % is scaled to controls: 0 for no effect and ±100 for the full control effect.
The nature of assay [8]: Inducers of the Endoplasmic Reticulum Stress Response (ERSR) in human glioma: Validation (AID 504836; active = well fitted curve in the direction sought with a large enough effect; an effect the other way counts as inactive or inconclusive; also: 0% is about no effect). The procedure, abridged:
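Stably transfected U87-MG human glioma cells carrying a GRP78-based luminescent sensor were seeded at 1000 cells/well, pin-dosed with compounds and incubated 16 h. Luciferase reagent was then added, and end-point luminescence was read after 10 min at room temperature.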

The nature of assay [9]: Confirmatory qHTS for VERO E6 Cytotoxicity Assay: Counterscreen for SARS-CoV-2 CPE Assay (AID 1508605). Also: % is scaled to controls: 0 for no effect and ±100 for the full control effect; nearly all actives have a fitted effect of over 60% in size.
Assay [10] in a line: Confirmatory qHTS for activators (rescue) of SARS-CoV-2 Cytopathic Effect (CPE) (AID 1508606). Also: potency is read from the fitted curve at half-maximal effect; nearly all actives have a fitted effect of over 70% in size.
Assay [11] addresses Bile acid receptor (Homo sapiens) (UniProt Q96RI1). Nature of the assay: qHTS assay for small molecule agonists of farnesoid X receptor signaling (AID 588527).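 Also: 0% = vehicle basal and 100% = reference agonist.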 The note with it: HEK293T FXR-UAS-bla, beta-lactamase ratio, 16 h; activation: stronger effect = higher value. Put shortly:
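Agonist-mode beta-lactamase reporter in GeneBLAzer FXR-UAS-bla HEK293T cells, titration up to 92 uM, 16 h exposure at 37 C, CCF4 fluorescence. Response scaled to DMSO (0%) and 100 uM chenodeoxycholic acid (100%), then Hill-fitted for EC50 and efficacy.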

The target of assay [12] is Peroxisome proliferator-activated receptor delta (Homo sapiens) (UniProt Q03181). Nature of the assay: qHTS assay for small molecule agonists of peroxisome proliferator-activated receptor delta signaling (AID 588534).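 Also: 0% = DMSO basal wells and 100% = positive control agonist at 10 µM.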 Put shortly:
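Cell-based beta-lactamase reporter assay run in agonist mode: cells seeded and incubated 5 hrs at 37 C, compounds added and incubated 18 hrs at 37 C. CCF4 dye fluorescence read after 2 hrs at RT; EC50 and efficacy from Hill fits.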

Assay [13] can be described thus: VSVG counterscreen qHTS to identify inhibitors of SARS-CoV-2 cell entry (AID 1645847). Also: potency is read from the fitted curve at half-maximal effect; nearly all actives have a fitted effect of over 65% in size. Put shortly: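 Luminescence from a luciferase reporter, normalised to bald particle and VSV-G pseudotyped particle wells, is the read-out. Cells are HEK293 expressing human ACE2, exposed to compound 1 h before a 48 h particle infection at 37 °C.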
Assay [14] can be described thus: Primary qHTS for Huh7 cytotoxicity: counterscreen for inhibitors of MERS-S pseudotyped particle cell entry (AID 1479147). The note with it: outcome: dose series up to 57.1 µM unless noted.
Assay [15] can be described thus: Primary qHTS for Vero E6 cytotoxicity: counterscreen for inhibitors of SARS-S pseudo-typed particle cell entry (AID 1479150). The note with it: outcome: dose series up to 57.1 µM unless noted.
The nature of assay [16]: Quantitative high throughput screen for delayed death inhibitors of the malarial parasite plastid, 96 hour incubation (AID 488745; active = well fitted curve in the direction sought with a large enough effect; an effect the other way counts as inactive or inconclusive; also: % is scaled to controls: 0 for no effect and ±100 for the full control effect; nearly all actives have a fitted effect of over 70% in size). Put shortly: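 P. falciparum carrying an integrated firefly luciferase reporter, grown in erythrocytes (2% hematocrit, 0.1% parasitemia final) in RPMI 1640/0.5% Albumax, was exposed to compound for 96 h (two generations) at 37 C, 5% CO2. Luminescence decrease indicated growth inhibition.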

Sequence of Bile acid receptor (Homo sapiens) (Q96RI1 whole entry, looked up): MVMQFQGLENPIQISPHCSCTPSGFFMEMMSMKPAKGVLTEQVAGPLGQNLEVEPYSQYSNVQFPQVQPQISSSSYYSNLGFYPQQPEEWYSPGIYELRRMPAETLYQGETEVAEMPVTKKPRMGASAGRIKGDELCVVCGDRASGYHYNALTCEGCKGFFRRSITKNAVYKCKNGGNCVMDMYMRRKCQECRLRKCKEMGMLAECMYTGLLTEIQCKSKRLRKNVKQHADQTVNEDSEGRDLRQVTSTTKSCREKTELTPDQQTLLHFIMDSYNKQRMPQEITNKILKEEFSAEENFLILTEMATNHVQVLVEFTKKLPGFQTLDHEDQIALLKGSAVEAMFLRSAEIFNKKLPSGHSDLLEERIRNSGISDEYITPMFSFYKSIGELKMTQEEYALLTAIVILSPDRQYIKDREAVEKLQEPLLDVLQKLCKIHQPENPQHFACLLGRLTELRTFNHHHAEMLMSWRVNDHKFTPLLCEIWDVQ
Sequence of Peroxisome proliferator-activated receptor delta (Homo sapiens) (Q03181 whole entry, looked up): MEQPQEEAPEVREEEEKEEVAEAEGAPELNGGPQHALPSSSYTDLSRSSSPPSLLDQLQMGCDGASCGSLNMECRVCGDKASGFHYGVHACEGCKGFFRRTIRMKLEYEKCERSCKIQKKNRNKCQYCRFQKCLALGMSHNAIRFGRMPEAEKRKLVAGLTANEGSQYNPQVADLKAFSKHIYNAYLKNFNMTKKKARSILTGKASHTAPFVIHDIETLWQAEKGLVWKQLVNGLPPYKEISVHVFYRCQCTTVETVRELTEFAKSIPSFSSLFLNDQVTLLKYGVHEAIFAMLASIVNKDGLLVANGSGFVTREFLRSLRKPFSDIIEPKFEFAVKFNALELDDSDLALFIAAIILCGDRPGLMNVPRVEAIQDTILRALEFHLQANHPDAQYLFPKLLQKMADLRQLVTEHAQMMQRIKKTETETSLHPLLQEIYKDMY

`CCOc1cc2ncc(C#N)c(Nc3ccc(OCc4ccccn4)c(Cl)c3)c2cc1NC(=O)C=CCN(C)C`: the Potency is 1370 nM (active) in assay [1], 769 nM (active) in [2] and 1530 nM (active) in assay [3].

Regarding `Cn1cc(CNCC2CCN(c3ncc(C(=O)NO)cn3)CC2)c2ccccc21`, the Potency in assay [1] was 685 nM (active); in assay [2], 485 nM (active); in assay [3], 1530 nM (active). The Potency entry in [4] is “inactive”.

As for `CCCCCCOC(=O)N=C(N)c1ccc(NCc2nc3cc(C(=O)N(CCC(=O)OCC)c4ccccn4)ccc3n2C)cc1`, the Potency result in [1], in assay [2] and in [3] was “inactive” in each case.

`COCCOC(=O)C1=C(C)NC2=C(C(=O)CC(c3ccccc3OC)C2)C1c1cccc(O)c1` (configuration not stated): the results for the Potency in assay [1], in assay [2] and in [3] were 17200 nM (active), 10900 nM (active) and 15300 nM (active), respectively. For the same compound, the Potency result in [5] and in [6] was “inactive” in each case.

Consider `CCC1(O)CC2CN(CCc3c([nH]c4ccccc34)[C@@](C(=O)OC)(c3cc4c(cc3OC)N(C)C3[C@]45CCN4CC=C[C@@](CC)([C@@H](OC(C)=O)[C@]3(O)C(=O)OC)[C@H]45)C2)C1` (some centres not stated), for which the Potency is 15800 nM (active) in assay [7], 447 nM (active) in assay [1], 224 nM (active) in [2] and 708 nM (active) in assay [3]. In assay [8], the compound was classed as inactive.

In the case of `CC(=O)ON=C1C(c2c(O)[nH]c3cc(Br)ccc23)=Nc2ccccc21`, the Potency in assay [1] was 1930 nM (active). The Potency result in [2] and in [3] was “inactive” each time.

Regarding `FC(F)(F)c1ccc(Nc2nc3ccc(Oc4ccnc(-c5ncc(C(F)(F)F)[nH]5)c4)cc3[nH]2)cc1`, the Potency was 6110 nM (active) in [1], 1370 nM (active) in assay [2], 3850 nM (active) in assay [3] and 31600 nM (active) in [4]. In addition, the Potency result in assay [6] is “inactive”.

Regarding `Cc1cnc(Nc2ccc(N3CCN(C)CC3)cc2)nc1Nc1cccc(S(=O)(=O)NC(C)(C)C)c1`, the Potency in [1] is 3850 nM (active); in assay [2] it was 30600 nM (active); in assay [3], 30600 nM (active).

With `N#Cc1c(C2CCNCC2)cc(-c2c(O)cccc2OCC2CC2)nc1N`, the Potency in assay [1] was 19300 nM (active); in assay [2], 8630 nM (active); in assay [3] it was 5440 nM (active); in [10], 11200 nM (active); in [6], 7940 nM (active). Moreover, the Potency result in assay [9] was “inactive”.

Turning to `Cn1cc(-c2cnn3c(N)c(Br)c([C@H]4CCCNC4)nc23)cn1`, the Potency in assay [1] was 1220 nM (active); in assay [2], 1530 nM (active); in assay [3], 2730 nM (active).

For the compound `CCC(C=C[C@@H]1OC(=O)C=C[C@H]1C)=C[C@H](C)CC=CC(C)=C[C@@H](C)C(=O)[C@@H](C)[C@H](O)[C@@H](C)CC(C)=CC(=O)O`, the Potency in assay [1] is 114 nM (active); in assay [2], 144 nM (active); in assay [3], 203 nM (active).

Regarding `O=C(O)Cn1nnc(-c2cc(N3CCC(Oc4cc(F)ccc4Br)CC3)no2)n1`, the Potency is 1530 nM (active) in assay [1], 1720 nM (active) in assay [2], 2730 nM (active) in assay [3] and 3550 nM (active) in assay [6]. Further, in [4], the activity change, negative = inhibition is -56.8%.

For `CCOC(=O)N1CCN([N+]([O-])=NOc2ccc([N+](=O)[O-])cc2C#N)CC1`, the Potency in assay [1] is 10900 nM (active). Further, the Potency result in assay [2] and in assay [3] was “inactive” each time.

Turning to `CCc1c2c(nc3ccc(O)cc13)-c1cc3c(c(=O)n1C2)COC(=O)[C@]3(O)CC`, the Potency in assay [1] is 109 nM (active); in assay [2], 243 nM (active); in [3] it was 217 nM (active). For the same compound, the activity change, negative = inhibition in assay [4] was -97.1%.

For `Cc1nc(NC(=O)N2CCC[C@@H]2C(N)=O)sc1-c1ccnc(C(C)(C)C(F)(F)F)c1`, in assay [1], the Potency is 10900 nM (active). Moreover, the Potency entry in assay [2] and in [3] was “inactive” throughout.

Turning to `C=CC1CN2CCC1CC2c1[nH]c2ccccc2c1CCO` (configuration not stated), the Potency result in assay [1], in assay [2] and in assay [3] was “inactive” each time.

`COc1cc(-c2nn(C3CCC(N4CCN(C(C)=O)CC4)CC3)c3ncnc(N)c23)ccc1NC(=O)c1cc2ccccc2n1C` (configuration not stated): the Potency in assay [1] was 863 nM (active); in assay [2], 968 nM (active); in assay [3], 685 nM (active). Also, the Potency result in [6] is “inactive”.

Regarding `CC(C=CC1=C(C)CCCC1(C)C)=CC=CC(C)=CC(=O)Nc1ccc(O)cc1`, the activation in [11] was 2.75% (inactive). In assay [12], the Potency entry was “inactive”. The Potency in assay [1] and in assay [2] was 44400 nM (active) throughout.

Consider `C[C@@]1(C(=O)Nc2ccc(F)nc2)CCCN1c1nc(Nc2cc(C3CC3)[nH]n2)c2cccn2n1`, for which the Potency in assay [1] is 6110 nM (active); in [2], 1370 nM (active); in assay [5], 171 nM (active); in assay [13], 2710 nM (active). In addition, the Potency entry in assay [6] is “inactive”.

As for `N#CC(=C(\N)Sc1ccccc1N)/C(C#N)=C(/N)Sc1ccccc1N`, the Potency in [7] was 794 nM (active). For the same compound, in assay [8], the result was inactive. The Potency result in [1], in assay [2] and in [3] was “inactive” each time.

Regarding `Cc1nc2c([nH]1)CCN(C(=O)c1ccc(NC(=O)c3ccccc3-c3ccccc3)cc1)c1ccccc1-2`, the Potency entry in [1], in assay [2] and in [6] was “inactive” each time. Also, the compound was called inactive in assay [14] and in assay [15].

Regarding `CN(C)CCN1C(=O)c2cccc3cc(N)cc(c23)C1=O`, the Potency in assay [1] is 7690 nM (active); in assay [2] it was 6850 nM (active); in [4], 7080 nM (active).

Turning to `CC(C)NCC(O)COc1cccc2ccccc12` (configuration not stated), the Potency entry in assay [7], in assay [16], in assay [1] and in [2] was “inactive” throughout. The activation in [11] is 0.153% (inactive) and 4.79% (inactive).

As for `N#Cc1c(NC(=O)c2cccc3ccccc23)sc2c1CCCC2`, the Potency in assay [1] is 769 nM (active); in [2] it was 1090 nM (active); in assay [5], 1080 nM (active); in assay [13] it was 764 nM (active). In [4], the activity change, negative = inhibition was -63.8%.

The values above are taken from PubChem BioAssay (NCATS).
